HT1080 IDH1KD tx – qHTS for induction of synthetic lethality in tumor cells producing 2HG: qHTS for the HT-1080-IDH1KD cell line | HT-1080 IDH1 knockdown viability, ATP luminescence, 48 h | actives 2% (n = 360,000) | AID 686971, 2013 | Potency, µM (series often up to 46.1 µM), inactives show top-dose activity, negative = toxicity, hits mostly cytotoxic;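 note: 0% = DMSO wells and -100% = cell-free medium wells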
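CellTiter-Glo luminescence after 48 h compound exposure at 37 degrees C of IDH1-knockdown HT-1080 cells in 5% FBS RPMI. %Activity scaled between DMSO wells and cell-free media wells, with curves fitted and assigned curve classes.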
TDP1 cell noCPT – qHTS for Inhibitors of human tyrosyl-DNA phosphodiesterase 1 (TDP1): qHTS in cells in absence of CPT. AID 686978, 2013. actives 15% (n = 420,000). DT40 Tdp1-/- hTDP1 cells, no CPT, ATP luminescence, 48 h. Potency, µM (series often up to 46.2 µM), without a hit: top-dose activity change, negative = growth inhibition, usual class: inhibitors; note: nearly all actives have a fitted effect of over 55% in size
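A cellular qHTS used chicken DT40 cells lacking endogenous Tdp1 but carrying stably transfected human TDP1. Compounds were applied without camptothecin, and cell growth kinetics were judged by ATP-dependent luminescence after ≥48 hr.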
KB-V1 MDR tox – qHTS assay for MDR1-selective chemotherapeutics: Primary screen using the drug-selected MDR subline cells KB-V1; actives 3.4% (n = 400,000); KB-V1 MDR cells viability, CellTiter-Glo, 72 h; AID 1347076, 2019; Potency, µM (series often up to 46.1 µM), hits mostly cytotoxic; note: nearly all actives have a fitted effect of over 60% in size
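Cells of the MDR subline KB-V1 are plated, dosed with compound at multiple concentrations, and incubated 72 h at 37 degrees C; CellTiter-Glo is then added and luminescence read after 10 min.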
HT1080-NT tox – qHTS for induction of synthetic lethality in tumor cells producing 2HG: qHTS for the HT-1080-NT fibrosarcoma cell line. HT-1080-NT fibrosarcoma viability, CellTiter-Glo ATP luminescence, 48 h. AID 686970, 2013. actives 1.6% (n = 360,000). Potency, µM (doses to about 46.1 µM), without a hit: at the highest dose activity, negative = less viability, hits mostly cytotoxic;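 note: NT is the 2HG producing partner of a matched IDH1 knockdown line; 0% = DMSO-treated cells and -100% = media-only wells without cells; nearly all actives have a fitted effect of over 55% in size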
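Toxicity toward the 2HG-producing NT line was scored as %Activity, normalised to DMSO and no-cell wells, from CellTiter-Glo luminescence after 48 hours' treatment.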
KB-3-1 tox – qHTS assay for MDR1-selective chemotherapeutics: Primary screen using the parental adenocarcinoma cell KB-3-1 | actives 1.4% (n = 400,000) | Potency, µM (highest dose often 46.1 µM), most hits filed as cytotoxic | KB-3-1 viability, CellTiter-Glo ATP luminescence, 72 h; note: nearly all actives have a fitted effect of over 60% in size
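KB-3-1 parental drug-naive adenocarcinoma cells in DMEM/10% FBS, incubated 72 h at 37 C with pin-transferred compounds across a concentration series. Viability by CellTiter-Glo luminescence; concentration-response curves fitted after normalization.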
TDP1 cell CPT – qHTS for Inhibitors of human tyrosyl-DNA phosphodiesterase 1 (TDP1): qHTS in cells in presence of CPT; chicken DT40 Tdp1-/-;hTDP1 cells + 20 nM CPT, ATP luminescence, 48 h; Potency, µM (highest dose often 46.2 µM), inactives show top-dose activity change, negative = growth inhibition, actives largely listed as inhibitors; actives 12% (n = 420,000); note: nearly all actives have a fitted effect of over 55% in size
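Chicken DT40 Tdp1-/- cells complemented with human TDP1, 400 cells/well, exposed to compounds plus 20 nM camptothecin for at least 48 h at 37 C; viability read as ATP content by CellTiter-Glo luminescence.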
* marks the source's active call; other numbers are inactive results; [ ] = another dose, or the depositor's remark. An excerpt weighted towards active compounds, which were near 19% of everything screened. Calls come from the whole dose curve; as a rule, active = well fitted curve in the direction sought with a large enough effect; inconclusive = small, poorly fitted or top-dose-only effect, or another doubt; inactive = no such curve, though single readings can be large; an effect the other way counts as inactive or inconclusive. Unless noted, % is set by controls: 0 for no effect and ±100 for the full control effect; potency is the fitted concentration of half-maximal effect.

Results for Cc1ccc(NC(=O)c2ncn(CCCNCc3ccccn3)n2)cc1C ?
HT1080 IDH1KD tx: -6%; TDP1 cell noCPT: 1%; KB-V1 MDR tox: inactive; HT1080-NT tox: -6%; KB-3-1 tox: inactive; TDP1 cell CPT: -10%

Results for CCOC(=O)c1ccc(N2C=C(C(=O)OC)C(c3cccc(O)c3)C(C(=O)OC)=C2)cc1 ?
HT1080 IDH1KD tx: -15%; TDP1 cell noCPT: -30%; KB-V1 MDR tox: inactive; HT1080-NT tox: -21%; KB-3-1 tox: inactive; TDP1 cell CPT: -16%

How did Cc1cc(Cl)ccc1-c1cc2nc(NCCCN(C)C)n(C)c(=O)c2s1 do in these assays?
HT1080 IDH1KD tx: 18µM*; TDP1 cell noCPT: 13µM*; KB-V1 MDR tox: inactive; HT1080-NT tox: 18µM*; KB-3-1 tox: inactive; TDP1 cell CPT: 23µM*

What do the screens show for `COc1ccc(Nc2nc(N)nc(CSC(=S)N3CCN(C)CC3)n2)cc1`?
HT1080 IDH1KD tx: 3%; TDP1 cell noCPT: inconclusive; KB-V1 MDR tox: inactive; HT1080-NT tox: 5%; KB-3-1 tox: inactive; TDP1 cell CPT: -14%

Results for S=c1[nH]nc(Cc2noc3ccccc23)n1-c1ccccc1 ?
HT1080 IDH1KD tx: 0%; TDP1 cell noCPT: inconclusive; KB-V1 MDR tox: inactive; HT1080-NT tox: 0%; KB-3-1 tox: inactive; TDP1 cell CPT: inconclusive

Results for CN(c1ccc(C(=O)Nc2ccccn2)cc1)S(=O)(=O)c1ccccc1 ?
HT1080 IDH1KD tx: -1%; TDP1 cell noCPT: -30%; KB-V1 MDR tox: inactive; HT1080-NT tox: 0%; KB-3-1 tox: inactive; TDP1 cell CPT: -30%

How did CCOc1ccc(N2C(=O)N(Cc3ccc(C)cc3C)c3ccccc3S2(=O)=O)cc1 do in these assays?
TDP1 cell noCPT: 16µM*; KB-V1 MDR tox: inactive; KB-3-1 tox: inactive; TDP1 cell CPT: inconclusive

How did COC(=O)C1CCN(C(=O)/C=C/c2ccc3c(c2)OCO3)CC1 do in these assays?
HT1080 IDH1KD tx: 0%; TDP1 cell noCPT: 16µM*; KB-V1 MDR tox: inactive; HT1080-NT tox: -7%; KB-3-1 tox: inactive; TDP1 cell CPT: inconclusive

What do the screens show for `CC(=O)N1CCN(S(=O)(=O)c2cccc(C(=O)NCCc3ccc(Cl)cc3)c2)CC1`?
HT1080 IDH1KD tx: 4%; TDP1 cell noCPT: -25%; KB-V1 MDR tox: inactive; HT1080-NT tox: 3%; KB-3-1 tox: inactive; TDP1 cell CPT: -19%

How did COc1ccc(C(=O)CSc2nnc(CCc3ccccc3)n2-c2ccccc2)cc1 do in these assays?
HT1080 IDH1KD tx: 3%; TDP1 cell noCPT: 15µM*; KB-V1 MDR tox: 9.2µM*; HT1080-NT tox: 15%; KB-3-1 tox: inactive; TDP1 cell CPT: 16µM*

How did CN(C)/C(CN1CCOCC1)=C1\N=C(c2ccccc2)OC1=O do in these assays?
HT1080 IDH1KD tx: 7%; TDP1 cell noCPT: -5%; KB-V1 MDR tox: 16µM*; HT1080-NT tox: 3%; KB-3-1 tox: inactive; TDP1 cell CPT: -26%

How did CCS(=O)(=O)N1CCCc2cc(C(=O)Nc3cccc(C(C)=O)c3)ccc21 do in these assays?
TDP1 cell noCPT: 26µM*; KB-V1 MDR tox: inconclusive; KB-3-1 tox: inactive; TDP1 cell CPT: inconclusive

How did COc1ccc(-c2cccc(N3CCN(c4ccccn4)CC3)n2)cc1OC do in these assays?
HT1080 IDH1KD tx: 6%; TDP1 cell noCPT: 18µM*; KB-V1 MDR tox: inactive; HT1080-NT tox: 5%; KB-3-1 tox: inactive; TDP1 cell CPT: 16µM*

What do the screens show for `COc1cccc(N2CCN(Cc3cccnc3)CC2)c1`?
HT1080 IDH1KD tx: 2%; TDP1 cell noCPT: -12%; KB-V1 MDR tox: inactive; HT1080-NT tox: -2%[9.24 µM]; KB-3-1 tox: inactive; TDP1 cell CPT: 1%

Results for COc1cc2ncnc(NCc3ccccc3)c2cc1OC ?
HT1080 IDH1KD tx: -5%; TDP1 cell noCPT: inconclusive; KB-V1 MDR tox: inconclusive; HT1080-NT tox: 0%; KB-3-1 tox: inactive; TDP1 cell CPT: inconclusive

What do the screens show for `CCCCOC(=O)c1ccc(NC(=O)c2cc(-c3cccs3)on2)cc1`?
TDP1 cell noCPT: inconclusive; KB-V1 MDR tox: inactive; KB-3-1 tox: inactive; TDP1 cell CPT: -29%

How did C=C1c2cc3c(cc2NC(=S)N1Cc1ccccc1)OCO3 do in these assays?
HT1080 IDH1KD tx: -1%; TDP1 cell noCPT: inconclusive; KB-V1 MDR tox: inactive; HT1080-NT tox: -5%; KB-3-1 tox: inactive; TDP1 cell CPT: 16µM*

How did C=CCN=c1scc(-c2ccco2)n1/N=C/c1ccc(O)c(O)c1O do in these assays?
HT1080 IDH1KD tx: -24%; TDP1 cell noCPT: 5.8µM*; KB-V1 MDR tox: inconclusive; HT1080-NT tox: inconclusive; KB-3-1 tox: inconclusive; TDP1 cell CPT: 10µM*

How did N#Cc1c(-c2ccccc2)c(-c2ccccc2)nn(CC(=O)NNC(=O)Nc2ccc(Cl)cc2)c1=O do in these assays?
HT1080 IDH1KD tx: 5.8µM*; TDP1 cell noCPT: 23µM*; KB-V1 MDR tox: inactive; HT1080-NT tox: 6.5µM*; KB-3-1 tox: 18µM*; TDP1 cell CPT: inconclusive

Results for Cc1cc(C)c(Cn2c(C)c(CNCCCc3ccccc3)c(C(=O)O)c2C)c(C)c1 ?
TDP1 cell noCPT: 23µM*; KB-V1 MDR tox: inconclusive; KB-3-1 tox: inactive; TDP1 cell CPT: inconclusive

Results for Cn1cc(-c2nc3cncnc3n(Cc3ccc(F)cc3)c2=O)c2ccccc21 ?
TDP1 cell noCPT: -3%; TDP1 cell CPT: inconclusive

Results for CSc1ncnc2c1ncn2CCCN1CCN(Cc2cccc3ccccc23)CC1 ?
HT1080 IDH1KD tx: -10%; TDP1 cell noCPT: 23µM*; KB-V1 MDR tox: inconclusive; HT1080-NT tox: -3%; KB-3-1 tox: inactive; TDP1 cell CPT: inconclusive

What do the screens show for `C=CCNC(=O)NC(=O)CSc1nnc(C(F)(F)F)n1C`?
HT1080 IDH1KD tx: 12%; TDP1 cell noCPT: -118%; KB-V1 MDR tox: inactive; HT1080-NT tox: 4%; KB-3-1 tox: inactive; TDP1 cell CPT: -109%
